Among all 390,000 compounds or so, about 930 (0.24%) were called active. Entries that show only a call come without a potency. Roughly 5% stayed inconclusive and do not appear here. Calls come from the whole dose curve; as a rule, active = well fitted activation curve with a large enough effect; inconclusive = small, poorly fitted or top-dose-only effect; inactive = no such curve, though single readings can be large or run the other way. The full list was thinned out, with actives kept by preference.
Assay: qHTS for Suppressors of FUS Proteinopathy: Primary screen using FUS-linked yeast assay; note: nearly all actives have a fitted effect of over 55% in size
Settings: S. cerevisiae FUS-expressing, OD600, 24 h; Potency: growth rescue; series mostly up to 76.6 µM
Source text: Several widespread neurodegenerative diseases, including Alzheimer disease, Huntington disease, Frontotemporal Lobar Degeneration (FTLD) and Amyotrophic Lateral Sclerosis (ALS), share a common pathological feature, namely accumulation of specific protein aggregates in diseased tissue. These diseases which is associated with protein misfolding (proteinopathies) have become increasingly problematic as the population ages and life expectancies are extended. Most proteinopathies are currently incurable, a situation confounded by the fact that the basis of neurodegeneration is generally poorly understood. There exists urgent and significant need to find therapeutics that can inhibit the toxicity associated with protein aggregation. A novel approach to understand the underlying mechanisms of neurodegenerative diseases has recently emerged in which the disease conditions are modeled in the yeast (Saccharomyces cerevisiae), a tractable eukaryotic organism with conserved protein quality control mechanisms. Yeast offers quick and reliable genetic manipulations and can be easily tailored to high-throughput screening (HTS).
For this project, a yeast model of the FUS proteinopathies (a spectrum of neurodegenerative diseases that include ALS and a subtype of FTLD) was generated and employed. The cytoplasmic accumulation of the DNA/RNA-binding protein FUS (also known as TLS) is causative to both familial and sporadic forms of ALS and FTLD. This yeast model recapitulates neuronal pathology by showing severe cytotoxicity associated with cytoplasmic accumulation of FUS aggregates and a specific interaction between FUS and TDP-43, another ALS-associated protein. […] Specifically, the cellular accumulation of misfolded FUS that disrupts RNA homeostasis in both yeast and higher eukaryotes. This model was validated to be suitable for quantitative HTS (qHTS) use for finding genetic or chemical factors that restore growth. […] Identified compounds that inhibits FUS-yeast toxicity is flagged, re-acquired, and validated for further investigation and optimization.
NIH Chemical Genomics Center [NCGC]
NIH Molecular Libraries Probe Production Centers Network [MLPCN]
Assay Submitter (PI): Frank Shewmaker PhD, Uniformed Services University of the Health Sciences
Compound CP55940 was used as the positive control. Column 1 was treated with CP55940 titration from 92uM (final concentration, 1:2 dilution), while Column 2 was treated with top dose 92uM. Columns 3 and 4 were treated with DMSO only as negative control to assess background and noise signal.
Four hundred fifty microliter of cultured yeast (in 20mL rich medium) provided by Dr. Shewmaker lab was incubated at 30C at 99% humidity for 3hr. The culture was then spun down at 4000rpm for 5min and the cell pellet was resuspended in 2mL of Sdmin Media + ALU(330) + 2.5% Raffinose. One hundred microliter of the suspension was added to 900uL of water and OD of the solution was obtained. Twenty mL of responding medium (provided by Shewmaker lab) + 2.5% raffinose was added to ensure cell density of 0.1; the solution was incubated overnight. Working cell solution (FUS-yeast in Sdmi + Sdmi + 1X ALU + 2% galactose media) was prepared (final OD at 0.005) and 3uL was dispensed in a 1536-well Aurora high based clear bottom assay plates. Controls and library compounds (at various final concentrations from 40uM to 0.32uM) were added using a 1536-well pin array using the Kalypsys pin-tool. The plates were then incubated for 24hrs in a cell-culture incubator (30C; 99% humidity). Absorbance at 600nm was then read using the PerkinElmer ViewLux plate reader.
Potency is the fitted concentration of half-maximal effect.

| SMILES | Potency |
| --- | --- |
| COC(=O)c1ccccc1NC(=O)c1ccc2c(=O)n3c(nc2c1)CCCCC3 | inactive |
| O=C(CSc1nc2nccnc2c(=O)n1CCc1c[nH]c2ccccc12)Nc1ccccc1F | inactive |
| COc1ccc(-c2cn3c(n2)sc2cc(C(=O)Nc4ccc(F)cc4)ccc23)cc1 | inactive |
| COC(=O)CN1C(=O)CSc2ccc(S(=O)(=O)Nc3cc(C)ccc3C)cc21 | inactive |
| Cc1ccc(N2C(=O)C3N=NN(CC(=O)N4N=C(c5cccc6ccccc56)CC4c4ccccc4)C3C2=O)cc1 (stereo unspecified) | 14.1 µM (active) |
| O=C(CN1CCOCC1)Nc1ccccc1 | 25.1 µM (active) |
| O=C1N[C@@H](c2ccccc2)COC(=O)[C@H](Cc2ccc(F)cc2)C/C=C\C[C@@H]1CC(=O)N(CCO)Cc1ccccc1 | 22.4 µM (active) |
| CCOc1ccc(Nc2c(S(=O)(=O)c3ccccc3)cnc3ccccc23)cc1 | inactive |
| COC(=O)Cc1csc(/N=C/c2c(O)n(-c3cccc(C(F)(F)F)c3)c(=O)c3ccccc23)n1 | inactive |
| O=C(CNC(=O)OCc1ccccc1)Oc1cc2oc(=O)cc(-c3ccccc3)c2cc1Cl | 12.6 µM (active) |
| N#C/C(=C\c1cccc(F)c1)c1nc(-c2cc3c(ccc4ccccc43)oc2=O)cs1 | inactive |
| CCN(CC)C(=O)CSc1nc2ccsc2c(=O)n1Cc1ccccc1Cl | inactive |
| CCOc1ccc(N=Cc2c(O)n(-c3cccc(C)n3)c(=O)c3ccccc23)cc1 | 8.91 µM (active) |
| O=C(C[C@H]1C/C=C\C[C@@H](NC(=O)OCC2c3ccccc3-c3ccccc32)C(=O)O[C@@H](c2ccccc2)CNC1=O)N[C@H](CO)Cc1ccccc1 | 35.5 µM (active) |
| CCCNC(=O)C1CCN(c2nc3ccc(C)cc3[nH]2)CC1 | inactive |
| Cc1cccc(NC(=O)N(Cc2cc3cc(C)cc(C)c3[nH]c2=O)CC2COCCO2)c1 (stereo unspecified) | 35.5 µM (active) |
| CCc1ccc(NC(=O)CCCc2nnc3n(CCCOC)c(=O)c4sccc4n23)cc1 | inactive |
| C#CCOCCOCCOCCNc1nc(N2CCOCC2)nc(N2CCN(C(=O)[C@H](Cc3ccc(O)cc3)n3cc(CCO)nn3)CC2)n1 | inactive |
| CCCn1c(C)cc(/C=C(\C#N)C(=O)OCC(=O)Nc2cc(OC)c(OC)c(OC)c2)c1C | inactive |
| COc1cccc(CNC(=O)c2ccc3c(c2)sc2nc(-c4cccc(OC)c4)cn23)c1 | inactive |
| CCC1CCCCN1C(=O)Cn1c(=O)n(CCCCCC(=O)NCc2ccccc2)c(=O)c2sccc21 (stereo unspecified) | inactive |

| SMILES | Potency |
| --- | --- |
| Cc1ccc(CN2C(=O)SC(Nc3ccccc3)C2=O)cc1 (stereo unspecified) | inactive |
| CCc1ccc(S(=O)(=O)c2nnn3c2nc(NCc2ccccc2OC)c2cc(Cl)ccc23)cc1 | inactive |
| O=C(NCc1ccccc1)c1cccc(NC(=O)N2CCSc3ncccc32)c1 | inactive |
| CCc1ccc(CN(Cc2ccco2)C(=O)COc2ccc(Cl)c(C)c2)cc1 | inactive |
| CC(C)Cn1c(CN(Cc2ccccc2)Cc2ccccc2)nc2c1c(=O)n(C)c(=O)n2C | 31.6 µM (active) |
| Cc1c(C(=O)N2CCCC2)oc2c1-c1nn(CC(=O)NCc3ccc(OC(C)C)cc3)cc1CC2 | inactive |
| CCCCOc1ccc(C(=O)N2CC(=O)Nc3ccc(Br)cc3C2c2ccc(F)cc2)cc1 (stereo unspecified) | inactive |
| Cc1ccc(NC(=O)CSc2nc3c([nH]c4ccccc43)c(=O)n2-c2ccccc2)c(C)c1 | inactive |
| CCOc1cc(C2C(C(=O)c3ccco3)=C(O)C(=O)N2Cc2ccccc2)ccc1O (stereo unspecified) | inactive |
| COC(=O)c1cc2occc2n1Cc1nc(-c2ccc(C)cc2)oc1C | inactive |
| COc1cccc(-n2c(=O)c3c(C)c(C(=O)N(C)C)sc3n(Cc3cccc(C)c3)c2=O)c1 | inactive |
| Cc1cccc(NC(=O)CSc2nnc(CNC(=O)c3cccc(C)c3)n2-c2ccccc2)c1 | inactive |
| Cc1cccc(NC(=O)c2ccc(F)c(S(=O)(=O)N(C)C3CCCCC3)c2)c1 | inactive |
| C#CCOCCOCCOCCNc1nc(N2CCN(C(=O)C([C@@H](C)CC)n3cc(C(N)COC(=O)C(F)(F)F)nn3)CC2)nc(N2CCN(C(=O)[C@H](CCCCN)n3cc(C(N)CC(C)C)nn3)CC2)n1 (stereo partly specified) | inactive |
| CCN(CC(=O)NC(=O)NCc1ccccc1)Cc1nc2ccccc2c(=O)[nH]1 | inactive |
| Cc1ccc(Cl)cc1-n1ncc2c(N3CCC(C(N)=O)CC3)ncnc21 | inactive |
| CN(C)S(=O)(=O)c1cccc(NC(=O)COC(=O)C2(c3ccccc3F)CCCC2)c1 | inactive |
| CCOc1ccc(C(=O)Nc2ccc3nc4c(c(Nc5ccccc5OC)c3c2)CCCC4)cc1 | inactive |
| CCN1C(=O)[C@H]2[C@@H](c3ccc(-c4ccc(F)cc4)cc3)N[C@@](Cc3ccccc3)(C(=O)OC)[C@H]2C1=O | 11.2 µM (active) |
| CN1CCN(C2(CNC(=O)COc3ccc(C(C)(C)C)cc3)CCCCC2)CC1 | inactive |
| Cc1ccc(CNC(=O)CCC(=O)N2Cc3ccccc3Oc3ncccc32)cc1 | inactive |

| SMILES | Potency |
| --- | --- |
| Cc1ccc2[nH]c(=O)c(CN(CCCN(C)C)C(=O)Nc3cccc(Cl)c3)cc2c1 | inactive |
| COc1ccc(CNC(=O)CC2Oc3ccc(C)cc3NC2=O)cc1 (stereo unspecified) | inactive |
| CCOc1ccc(C2CC(=O)c3c([nH]c(C(=O)OCc4ccccc4)c3C)C2)cc1 (stereo unspecified) | inactive |
| COc1ccc(OC)c(-c2csc(-c3c(N)c(C(=O)c4ccccc4)n4ccccc34)n2)c1 | inactive |
| CSc1ncc(Cl)c(C(=O)Nc2ccc(S(=O)(=O)N3CCCC(C)C3)cc2)n1 (stereo unspecified) | inactive |
| O=C(CNC(=O)Cc1ccccc1)NCC(=O)OCC(=O)c1ccccc1Cl | inactive |
| COc1ccc(C2=NS(=O)(=O)N(C)C(C(=O)NC(C)c3ccccc3)=C2)cc1 (stereo unspecified) | inactive |
| Cn1c(=O)[nH]c(=O)c2c1nc(CN(Cc1ccccc1)Cc1ccccc1)n2CCN1CCOCC1 | inactive |
| Cc1ccc(CNC(=O)CCc2c(C)nc3c(c(C)nn3-c3ccccc3)c2C)cc1 | inactive |
| Cc1ccc(CNC(=O)CSC2=Nc3ccccc3C3=NC(C)C(=O)N23)cc1 (stereo unspecified) | inactive |
| COc1cccc(OCCn2c(-c3ccc(Br)cc3)nc3ccccc3c2=O)c1 | inactive |
| CCN(CCCNC(=O)c1cc(Nc2ccc(OC)cc2)nc2ccccc12)c1cccc(C)c1 | inactive |
| COC(=O)c1ccccc1NC(=O)C(Cc1ccccc1)N1Cc2ccccc2C1=O (stereo unspecified) | inactive |
| Cc1oc2ccc(O)c(CN3CCCCC3)c2c1C(=O)Nc1cccc(C(F)(F)F)c1 | inactive |
| Cc1onc(-c2ccc(F)cc2F)c1C(=O)Nc1cccc(C(F)(F)F)c1 | inactive |
| Cc1ccc(-n2ncc(C(=O)N(C)Cc3ccccc3)c2-n2cccc2)cc1 | inactive |
| CCOC(=O)C1=C(C)NC(SC)=NC1c1ccccc1 (stereo unspecified) | inactive |
| Cc1ccc(-c2csc(C(C#N)=C(O)CN3CCN(C(=O)c4ccco4)CC3)n2)cc1 | 28.2 µM (active) |
| CCN(CC)c1ccc(NC(=O)CN2C(=O)c3cccnc3Oc3ccc(Cl)cc32)c(C)c1 | inactive |
| Fc1ccc(-c2nc(Nc3cccc(Cl)c3)nc3c2COc2ccccc2-3)cc1 | inactive |
| COc1cccc(CNC(=O)CSc2c3c(nc4cc(Cl)ccc24)CCCC3)c1 | inactive |

| SMILES | Potency |
| --- | --- |
| CC(C)(C)OC(=O)C[C@@H]1C/C=C\C[C@@H](CC(=O)N(CCO)Cc2ccccc2)C(=O)N[C@H](Cc2ccccc2)COC1=O | inactive |
| COc1ccc(NC(=O)C2=CC(c3ccc(OC)c(OC)c3)=NS(=O)(=O)N2C)cc1 | 31.6 µM (active) |
| Fc1ccc(Nc2nc(SCc3ccccc3Cl)nc3ccccc23)cc1 | inactive |
| CCOC(=O)C1CCCN(C(=O)c2ccc3c(c2)sc2nc(-c4ccc(CC)cc4)cn23)C1 (stereo unspecified) | inactive |
| CC(C)c1ccc(S(=O)(=O)Nc2ccc(O)c(Sc3nc4ccccc4s3)c2)cc1 | inactive |
| CCOC(=O)c1c(NC(=O)c2ccc(S(=O)(=O)N(CC)CC)cc2)sc2c1CCCCC2 | inactive |
| Cc1cc(C(=O)Nc2cccc(C(F)(F)F)c2)c2c(C)nn(-c3cccc(F)c3)c2n1 | inactive |
| COc1ccc(NC(=O)NC(C)c2c(-n3cccc3)sc(C)c2C)cc1OC (stereo unspecified) | inactive |
| CCN(c1ccc2c(c1)OCO2)S(=O)(=O)c1cc(Br)cc2c1N(C(=O)C1CC1)CC2 | 17.8 µM (active) |
| Cc1ccc(Cl)cc1N(C)C(=O)C1CCCN(c2ncnc3onc(-c4ccc(F)cc4)c23)C1 (stereo unspecified) | inactive |
| Cc1c(Cl)cccc1NC(=O)C(=O)NCCc1csc2nc(-c3ccccc3F)nn12 | inactive |
| O=C(Nc1ccccc1F)C(c1ccccc1)N1Cc2ccccc2C1=O (stereo unspecified) | inactive |
| COC(=O)c1ccc(NC(=O)CCc2c(C)nn(-c3ccc(N4CCCC4)nn3)c2C)cc1 | inactive |
| COc1cc(NC(=O)C2=CC(c3ccc(C)cc3)=NS(=O)(=O)N2C)cc(OC)c1OC | inactive |
| Cc1c(Cl)cccc1NC(=O)Cn1cc(C(=O)c2cccs2)c2ccccc21 | inactive |
| CCOC(=O)N1CCN(S(=O)(=O)c2cc(Br)cc3c2N(C(=O)C2CC2)CC3)CC1 | inactive |
| CCN(CC(=O)Nc1ccc(Cl)c(S(=O)(=O)N(C)C)c1)Cc1nc2ccccc2c(=O)[nH]1 | 31.6 µM (active) |
| CC(=O)c1cccc(Nc2ccc3cc(S(=O)(=O)N4CCC(C)CC4)ccc3n2)c1 | inactive |

Reference: PubChem BioAssay AID1347120 (National Center for Advancing Translational Sciences (NCATS), 2019)
